# In the supplement of paper PMC4022240:
# ± gives the standard deviation.
# T1: HaloTag-ATRX ADD domain (163-292)
# T1 chain: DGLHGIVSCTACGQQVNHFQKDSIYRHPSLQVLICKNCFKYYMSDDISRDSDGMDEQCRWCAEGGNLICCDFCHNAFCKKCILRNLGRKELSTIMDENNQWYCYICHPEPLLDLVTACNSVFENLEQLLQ
# B1: H3 112-124 I H A Kme2 Rme2s V T I M P K D I (peptide)
# chain: IHAKRVTIMPKDI
# B2: H3 112-124 I H A Kme3 Rcit V T I M P K D I (peptide)
# chain: IHAKRVTIMPKDI
# B3: H3 112-124 I H A Kme2 R V T I M P Kac D I (peptide)
# chain: IHAKRVTIMPKDI
# B4: H3 112-124 I H A Kme2 Rme V T I M P K D I (peptide)
# chain: IHAKRVTIMPKDI
# B5: H3 112-124 I H A Kme3 Rme2s V T I M P K D I (peptide)
# chain: IHAKRVTIMPKDI
# B6: H3 112-124 I H A Kme3 Rme V T I M P K D I (peptide)
# chain: IHAKRVTIMPKDI
# B7: H3 112-124 I H A Kme3 R V T I M P Kme3 D I (peptide)
# chain: IHAKRVTIMPKDI
# B8: H3 112-124 I H A Kme3 R V T I M P Kme D I (peptide)
# chain: IHAKRVTIMPKDI
# B9: H3 112-124 I H A Kme2 R V T I M P Kme3 D I (peptide)
# chain: IHAKRVTIMPKDI
# B10: H3 112-124 I H A Kme3 Rme2a V T I M P K D I (peptide)
# chain: IHAKRVTIMPKDI
# Tests used:
# Experiment in all cases: peptide microarray binding signal (635 nm), min-max normalized on array (fraction of array maximum); higher = stronger binding
# Details in all cases: peptide region: H3 112-124
# [1] = biological target: T1, HaloTag-ATRX ADD domain (163-292)
# Summary of the method: (§1)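 Triplicate spots of histone 13-mer peptide–cellulose conjugates with a Cy3 tracer were printed on nitrocellulose and probed for 1 h at 4°C with biotin-labelled HaloTag reader fusions (10 nM to 1 μM) plus streptavidin-Alexa Fluor 647 or rabbit histone antibodies (1:10,000 to 1:2,000) plus anti-rabbit Alexa 647. An Axon GenePix 4000B read the 635 nm channel. Binding signal is the spot-triplicate mean intensity after min-max scaling within each library.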
# [2] = biological target: HaloTag-ING2 PHD (mouse Ing2 200-280)
# Summary of the method: as §1
# [3] = biological target: anti-H3K4me3 antibody ab8580
# Summary of the method: as §1
# [4] = biological target: anti-H3K9me3 antibody ab8898
# Summary of the method: as §1
# [5] = peptide modifications: H3K115me2 H3R116me2s, binder concentration: 1:2,000 dilution
# [6] = peptide modifications: H3K115me2 H3R116me2s, binder concentration: 1:10,000 dilution
# [7] = peptide modifications: H3K115me3 H3R116cit, binder concentration: 1:2,000 dilution
# [8] = peptide modifications: H3K115me3 H3R116cit, binder concentration: 1:10,000 dilution
# [9] = peptide modifications: H3K115me2 H3K122ac, binder concentration: 1:2,000 dilution
# [10] = peptide modifications: H3K115me2 H3K122ac, binder concentration: 1:10,000 dilution
# [11] = peptide modifications: H3K115me2 H3R116me1, binder concentration: 1:2,000 dilution
# [12] = peptide modifications: H3K115me2 H3R116me1, binder concentration: 1:10,000 dilution
# [13] = peptide modifications: H3K115me3 H3R116me2s, binder concentration: 1:2,000 dilution
# [14] = peptide modifications: H3K115me3 H3R116me2s, binder concentration: 1:10,000 dilution
# [15] = peptide modifications: H3K115me3 H3R116me1, binder concentration: 1:2,000 dilution
# [16] = peptide modifications: H3K115me3 H3R116me1, binder concentration: 1:10,000 dilution
# [17] = peptide modifications: H3K115me3 H3K122me3, binder concentration: 1:2,000 dilution
# [18] = peptide modifications: H3K115me3 H3K122me3, binder concentration: 1:10,000 dilution
# [19] = peptide modifications: H3K115me3 H3K122me1, binder concentration: 1:2,000 dilution
# [20] = peptide modifications: H3K115me3 H3K122me1, binder concentration: 1:10,000 dilution
# [21] = peptide modifications: H3K115me2 H3K122me3, binder concentration: 1:2,000 dilution
# [22] = peptide modifications: H3K115me2 H3K122me3, binder concentration: 1:10,000 dilution
# [23] = peptide modifications: H3K115me3 H3R116me2a, binder concentration: 1:2,000 dilution
# [24] = peptide modifications: H3K115me3 H3R116me2a, binder concentration: 1:10,000 dilution
binder,measurement,setting,value
B1,peptide microarray binding signal,"[1]; peptide modifications: H3K115me2 H3R116me2s, binder concentration: 50 nM",0.006426 ± 2.2e-05
same,peptide microarray binding signal,"[1]; peptide modifications: H3K115me2 H3R116me2s, binder concentration: 500 nM",0.00905 ± 0.00055
same,peptide microarray binding signal,"[2]; peptide modifications: H3K115me2 H3R116me2s, binder concentration: 10 nM",0.0113 ± 0.0004
same,peptide microarray binding signal,"[2]; peptide modifications: H3K115me2 H3R116me2s, binder concentration: 100 nM",0.0135 ± 0.00076
same,peptide microarray binding signal,[3]; [5],0.00383 ± 0.0002
same,peptide microarray binding signal,[3]; [6],0.00462 ± 0.00022
same,peptide microarray binding signal,[4]; [5],0.00335 ± 0.00032
same,peptide microarray binding signal,[4]; [6],0.00236 ± 3.7e-05
B2,peptide microarray binding signal,"[1]; peptide modifications: H3K115me3 H3R116cit, binder concentration: 50 nM",0.00821 ± 0.00022
same,peptide microarray binding signal,"[1]; peptide modifications: H3K115me3 H3R116cit, binder concentration: 500 nM",0.0148 ± 0.00063
same,peptide microarray binding signal,"[2]; peptide modifications: H3K115me3 H3R116cit, binder concentration: 10 nM",0.0661 ± 0.012
same,peptide microarray binding signal,"[2]; peptide modifications: H3K115me3 H3R116cit, binder concentration: 100 nM",0.0923 ± 0.011
same,peptide microarray binding signal,[3]; [7],0.0677 ± 0.0083
same,peptide microarray binding signal,[3]; [8],0.058 ± 0.0049
same,peptide microarray binding signal,[4]; [7],0.0746 ± 0.0023
same,peptide microarray binding signal,[4]; [8],0.0265 ± 0.00085
B3,peptide microarray binding signal,"[1]; peptide modifications: H3K115me2 H3K122ac, binder concentration: 50 nM",0.00357 ± 5.2e-05
same,peptide microarray binding signal,"[1]; peptide modifications: H3K115me2 H3K122ac, binder concentration: 500 nM",0.006 ± 0.00044
same,peptide microarray binding signal,"[2]; peptide modifications: H3K115me2 H3K122ac, binder concentration: 10 nM",0.0178 ± 0.0029
same,peptide microarray binding signal,"[2]; peptide modifications: H3K115me2 H3K122ac, binder concentration: 100 nM",0.0235 ± 0.0049
same,peptide microarray binding signal,[3]; [9],0.00145 ± 0.00019
same,peptide microarray binding signal,[3]; [10],0.00188 ± 0.00012
same,peptide microarray binding signal,[4]; [9],0.00186 ± 0.00037
same,peptide microarray binding signal,[4]; [10],0.00277 ± 0.00067
B4,peptide microarray binding signal,"[1]; peptide modifications: H3K115me2 H3R116me1, binder concentration: 50 nM",0.00978 ± 0.00067
same,peptide microarray binding signal,"[1]; peptide modifications: H3K115me2 H3R116me1, binder concentration: 500 nM",0.0323 ± 0.001
same,peptide microarray binding signal,"[2]; peptide modifications: H3K115me2 H3R116me1, binder concentration: 10 nM",0.0352 ± 0.017
same,peptide microarray binding signal,"[2]; peptide modifications: H3K115me2 H3R116me1, binder concentration: 100 nM",0.0291 ± 0.0025
same,peptide microarray binding signal,[3]; [11],0.0244 ± 0.00081
same,peptide microarray binding signal,[3]; [12],0.0144 ± 0.0052
same,peptide microarray binding signal,[4]; [11],0.00761 ± 0.0024
same,peptide microarray binding signal,[4]; [12],0.0104 ± 0.00061
B5,peptide microarray binding signal,"[1]; peptide modifications: H3K115me3 H3R116me2s, binder concentration: 50 nM",0.00351 ± 6.2e-05
same,peptide microarray binding signal,"[1]; peptide modifications: H3K115me3 H3R116me2s, binder concentration: 500 nM",0.00576 ± 0.00044
same,peptide microarray binding signal,"[2]; peptide modifications: H3K115me3 H3R116me2s, binder concentration: 10 nM",0.0107 ± 0.00099
same,peptide microarray binding signal,"[2]; peptide modifications: H3K115me3 H3R116me2s, binder concentration: 100 nM",0.0126 ± 0.0027
same,peptide microarray binding signal,[3]; [13],0.00608 ± 0.0018
same,peptide microarray binding signal,[3]; [14],0.0069 ± 0.00085
same,peptide microarray binding signal,[4]; [13],0.0055 ± 0.00076
same,peptide microarray binding signal,[4]; [14],0.00386 ± 0.00058
B6,peptide microarray binding signal,"[1]; peptide modifications: H3K115me3 H3R116me1, binder concentration: 50 nM",0.0052 ± 0.00018
same,peptide microarray binding signal,"[1]; peptide modifications: H3K115me3 H3R116me1, binder concentration: 500 nM",0.00929 ± 0.00049
same,peptide microarray binding signal,"[2]; peptide modifications: H3K115me3 H3R116me1, binder concentration: 10 nM",0.0491 ± 0.0085
same,peptide microarray binding signal,"[2]; peptide modifications: H3K115me3 H3R116me1, binder concentration: 100 nM",0.07016 ± 0.00021
same,peptide microarray binding signal,[3]; [15],0.0275 ± 0.0037
same,peptide microarray binding signal,[3]; [16],0.0305 ± 0.0067
same,peptide microarray binding signal,[4]; [15],0.0215 ± 0.0033
same,peptide microarray binding signal,[4]; [16],0.0113 ± 0.0013
B7,peptide microarray binding signal,"[1]; peptide modifications: H3K115me3 H3K122me3, binder concentration: 50 nM",0.00652 ± 0.00013
same,peptide microarray binding signal,"[1]; peptide modifications: H3K115me3 H3K122me3, binder concentration: 500 nM",0.014 ± 0.00024
same,peptide microarray binding signal,"[2]; peptide modifications: H3K115me3 H3K122me3, binder concentration: 10 nM",0.08 ± 0.013
same,peptide microarray binding signal,"[2]; peptide modifications: H3K115me3 H3K122me3, binder concentration: 100 nM",0.133 ± 0.011
same,peptide microarray binding signal,[3]; [17],0.0798 ± 0.017
same,peptide microarray binding signal,[3]; [18],0.0823 ± 0.0064
same,peptide microarray binding signal,[4]; [17],0.0648 ± 0.013
same,peptide microarray binding signal,[4]; [18],0.0227 ± 0.0026
B8,peptide microarray binding signal,"[1]; peptide modifications: H3K115me3 H3K122me1, binder concentration: 50 nM",0.006489 ± 2.2e-05
same,peptide microarray binding signal,"[1]; peptide modifications: H3K115me3 H3K122me1, binder concentration: 500 nM",0.0138 ± 0.00023
same,peptide microarray binding signal,"[2]; peptide modifications: H3K115me3 H3K122me1, binder concentration: 10 nM",0.0505 ± 0.0051
same,peptide microarray binding signal,"[2]; peptide modifications: H3K115me3 H3K122me1, binder concentration: 100 nM",0.0785 ± 0.0067
same,peptide microarray binding signal,[3]; [19],0.0317 ± 0.0091
same,peptide microarray binding signal,[3]; [20],0.0326 ± 0.0097
same,peptide microarray binding signal,[4]; [19],0.0313 ± 0.0018
same,peptide microarray binding signal,[4]; [20],0.0119 ± 0.00075
B9,peptide microarray binding signal,"[1]; peptide modifications: H3K115me2 H3K122me3, binder concentration: 50 nM",0.00401 ± 7.2e-05
same,peptide microarray binding signal,"[1]; peptide modifications: H3K115me2 H3K122me3, binder concentration: 500 nM",0.0105 ± 0.00042
same,peptide microarray binding signal,"[2]; peptide modifications: H3K115me2 H3K122me3, binder concentration: 10 nM",0.0258 ± 0.0013
same,peptide microarray binding signal,"[2]; peptide modifications: H3K115me2 H3K122me3, binder concentration: 100 nM",0.0359 ± 0.0052
same,peptide microarray binding signal,[3]; [21],0.00289 ± 0.00018
same,peptide microarray binding signal,[3]; [22],0.00274 ± 0.00017
same,peptide microarray binding signal,[4]; [21],0.0105 ± 0.0013
same,peptide microarray binding signal,[4]; [22],0.00536 ± 0.00056
B10,peptide microarray binding signal,"[1]; peptide modifications: H3K115me3 H3R116me2a, binder concentration: 50 nM",0.00345 ± 4.9e-05
same,peptide microarray binding signal,"[1]; peptide modifications: H3K115me3 H3R116me2a, binder concentration: 500 nM",0.00524 ± 0.00015
same,peptide microarray binding signal,"[2]; peptide modifications: H3K115me3 H3R116me2a, binder concentration: 10 nM",0.0172 ± 0.00022
same,peptide microarray binding signal,"[2]; peptide modifications: H3K115me3 H3R116me2a, binder concentration: 100 nM",0.0232 ± 0.0011
same,peptide microarray binding signal,[3]; [23],0.00885 ± 0.0017
same,peptide microarray binding signal,[3]; [24],0.00451 ± 0.00052
same,peptide microarray binding signal,[4]; [23],0.00763 ± 0.0013
same,peptide microarray binding signal,[4]; [24],0.00467 ± 0.00017
